Data taken from PubChem BioAssay AID624330 (Southern Research Specialized Biocontainment Screening …, 2012).
Among all 340,000 compounds or so, about 2,100 (0.62%) were called active.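 Rule for the calls: active = first-screen hits whose inhibition reached a set limit at any dose in the follow-up dose series; inconclusive = inhibition above the set first-screen limit but never retested; inactive = the rest.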 The list is a sample of the results. Entries with a potency or affinity are not part of this list.

Molecular target: Rac GTPase-activating protein 1 (Homo sapiens) (UniProt Q9H0H5)
Sequence (Q9H0H5 whole entry, looked up): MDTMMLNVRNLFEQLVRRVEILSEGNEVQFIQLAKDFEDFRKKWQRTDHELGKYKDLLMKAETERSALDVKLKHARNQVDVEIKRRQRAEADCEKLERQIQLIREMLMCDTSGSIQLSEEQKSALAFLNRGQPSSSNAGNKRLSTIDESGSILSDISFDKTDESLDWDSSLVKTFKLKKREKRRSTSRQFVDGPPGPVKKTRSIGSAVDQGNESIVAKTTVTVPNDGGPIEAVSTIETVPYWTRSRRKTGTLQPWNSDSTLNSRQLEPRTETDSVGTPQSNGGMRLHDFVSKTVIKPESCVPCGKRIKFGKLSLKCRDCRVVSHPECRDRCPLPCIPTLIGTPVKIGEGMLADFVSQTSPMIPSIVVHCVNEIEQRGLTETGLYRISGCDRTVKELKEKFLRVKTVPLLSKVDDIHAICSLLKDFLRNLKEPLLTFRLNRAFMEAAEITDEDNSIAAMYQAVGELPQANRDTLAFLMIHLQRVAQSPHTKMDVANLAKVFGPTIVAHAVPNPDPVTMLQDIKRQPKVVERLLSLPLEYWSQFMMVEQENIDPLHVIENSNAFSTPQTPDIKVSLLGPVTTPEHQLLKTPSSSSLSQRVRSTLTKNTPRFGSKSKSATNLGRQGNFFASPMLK
Experiment: MgcRacGAP GTPase-activating activity inhibitors, confirmation, biochemical, ADP Hunter fluorescence, primary and confirmatory (AID 624330);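 note: fluorescence reports GDP produced by GAP-driven GTP hydrolysis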
Conditions: MgcRacGAP-stimulated Rac1 GTP hydrolysis, at 30 µM, active compounds read high, GST-tagged Rac1 F28L mutant substrate

inhibition, inactive:
O=C(Nc1ccc(Cl)c(Cl)c1)N1N=CCC1c1ccccc1 (configuration not stated) 0.69%
COc1ccc(-c2cc(C(F)F)n3ncc(C(=O)Nc4c(C)n(C)n(-c5ccccc5)c4=O)c3n2)cc1 5.73%
COc1ccccc1NS(=O)(=O)c1cc(NC(=S)NCCN2CCOCC2)ccc1N1CCOCC1 21.5%
Cc1ccc(S(=O)(=O)N2CCCCC2)cc1NC(=O)C1=NN(c2ccccc2)C(=O)CC1 4.16%
Fc1ccc(OCc2nc3ccccc3s2)cc1 3.88%
c1ccc(OCc2nc3ccccc3s2)cc1 7.47%
O=c1oc2ccccc2c(O)c1Sc1c(O)c2ccccc2oc1=O 16.1%
COc1cc(C(=O)NCCCCc2ccccc2)cc(OC)c1OC 5.47%
COc1ncnc2c1ncn2CCCNCc1ccccn1 12.9%
COC(=O)C(NC(C)=O)(Nc1sc2c(c1C(N)=O)CCCC2)C(F)(F)F (configuration not stated) 4.3%
Cn1c(-c2ccc(F)cc2)cnc1NCc1ccccc1F 25.9%
COc1ccc(CNc2ncc(-c3cccc([N+](=O)[O-])c3)n2C)c(OC)c1OC 28.9%
COc1ccccc1CNc1ncc(-c2ccc(F)cc2)n1C 28.3%
Cn1c(-c2ccccc2)cnc1NCc1cc(Cl)ccc1O 31.7%
Cn1c(-c2ccc(F)cc2)cnc1NCc1ccc(F)cc1F 29.6%
COc1ccc(CNc2ncc(-c3ccccc3)n2C)c2ccccc12 23.6%
Cc1ccc(CNc2nc3ccccc3n2C)o1 8.19%
COc1ccc(CNc2ncc(-c3ccc(Cl)cc3)n2C)c(OC)c1OC 16.9%
COc1ccc(CNC(=O)c2ccc(Cn3nc(C)c([N+](=O)[O-])c3C)o2)cc1 5.77%
Cc1cc(C)c(SSc2nnnn2-c2ccccc2)c(C)c1 27.2%
CC1CN(C(=O)CCNC(=O)c2ccccc2Cl)CC(C)O1 (configuration not stated) 4.76%
COC(=O)[C@H](C(C)C)N(Cc1ccccc1)S(=O)(=O)CCN1CCN(c2ccccc2)CC1 3.71%
Cc1c(Br)c([N+](=O)[O-])nn1CC(=O)Nc1nccs1 -2.73%
COc1ccc(S(=O)(=O)NC(CC(=O)NC2CCCC2)c2ccco2)cc1 (configuration not stated) 5.91%
O=C(C1CCN(S(=O)(=O)c2cccc3nsnc23)CC1)N1CCc2ccccc2C1 -5.35%
Cn1c(-c2ccc(F)cc2)cnc1NCc1ccccc1 25.3%
Cn1c(-c2ccc(F)cc2)cnc1NCc1ccc(C#N)cc1 24.6%
COc1ccc(N2C(=O)C3CC(C)=C(C)CC3C2=O)c(OC)c1 (configuration not stated) 0.34%
O=C1C=CC(=O)N1c1ccccn1 7.4%
O=C(c1ccccc1)c1ccccc1N1C(=O)C=CC1=O 17.1%
COc1cc(N2C(=O)C=CC2=O)c(OC)cc1Cl -11.4%
CCCc1cc(=O)[nH]c(SCC(=O)Nc2ccc(C)c(S(=O)(=O)N3CCCCC3)c2)n1 6.98%
COc1cccc(OC)c1C(=O)N1CCN(c2ccccn2)CC1 6.84%
COC(=O)c1c(NC(=O)c2cccnc2)sc(C(=O)N(C)C)c1C 4.99%
COc1ccc(-c2cc(-c3ccc(OC)c(OC)c3)n[nH]2)c(O)c1 8.89%
COc1ccc(-c2cncnc2-c2ccc(OC)cc2O)cc1 2.33%
COc1ccc(-c2c(-c3ccc(O)cc3O)n[nH]c2C(F)(F)F)cc1 9.47%
COc1ccccc1-c1c(-c2ccc(O)cc2O)n[nH]c1C(F)(F)F 13.8%
COc1ccc(-c2nc(N)ncc2-c2ccccc2OC)c(O)c1 5.57%
COc1ccc(-c2cc3cc(OC)c(OC)cc3c(C)n2)cc1C 6.32%
COc1ccc(-c2cc(-c3ccccc3O)[nH]n2)cc1OC 13.3%
COc1ccc(-c2cc3cc(OC)c(OC)cc3c(C)n2)cc1 6.65%
COc1ccc(CNC(=O)C2CCCN(c3nn4c(=O)cc(C)nc4s3)C2)cc1 (configuration not stated) 12.2%
CC1C2Cn3c(nc4ccccc43)C1N(C(C)C)O2 (configuration not stated) 10.4%
Nc1ccc(C(=O)O)cc1S(=O)(=O)O 14.3%
CCOC(=O)c1cnc2c(Cl)c(Cl)ccc2c1NCCN1CCOCC1 8.14%
O=C(NC(=S)Nc1ccccc1Br)C1CCCCC1 13%
CCCN(CC(=O)Nc1ccccc1C)C(=O)C1CCN(S(=O)(=O)c2ccc3c(c2)OCCO3)CC1 4.31%
O=C(CCc1ccccc1)n1nc(-c2ccccc2)nc1NCc1ccco1 7.46%
COc1ccc(-c2nc(CCl)cs2)cc1OC 1.88%
COc1ccc(-c2nc(C(=O)O)cs2)cc1OC -2.83%
CCOc1ccc(-c2cc(C(=O)OC)[nH]n2)cc1 0.73%
CN(C)S(=O)(=O)c1ccc(C(=O)Nc2cccc(S(=O)(=O)NC3=NCCC3)c2)cc1 3.74%
O=[N+]([O-])c1ccc(N2CCN(c3cccc(Cl)c3)CC2)cn1 8.34%
Cn1c(-c2ccccc2)c(C(=O)CC#N)c2ccccc21 5.99%
Cn1c(-c2ccccc2)c(C(=O)CCl)c2ccccc21 -6.3%
CCOc1ccc2nc(-c3ccc(OC)c(OC)c3)cc(C(=O)O)c2c1 11.1%
COc1ccc(-c2cc(C(=O)Nc3ccc(C(N)=O)cc3)c3ccccc3n2)cc1OC 12.9%
COc1cc(-c2cc(C(=O)O)c3cc4ccccc4cc3n2)cc(OC)c1OC 11.4%
COc1ccc(-c2cc(C(=O)Nc3ccc(S(N)(=O)=O)cc3)c3ccccc3n2)cc1OC -3.78%
O=C(Nc1ccc(NC(=O)C2CC2)cn1)c1ccccc1 9.99%
COc1ccccc1-c1noc(-c2ccccc2C(=O)NCc2ccco2)n1 4.73%
